Rows were chosen to be rich in hits. Some 2.8% of all compounds tested hit in one or more screens of this group.
KDM5B inh: KDM5B demethylase inhibition | Q9UGL1 | KDM5B demethylase, FDH-coupled NADH fluorescence (FDH is formaldehyde dehydrogenase) | Potency, µM (titrated, usually from 57.7 µM), usual class: inhibitors | 2.6% of 220,000 active | AID 1347165; further: potency means the concentration at half of the fitted maximal effect; 0% is about no effect; nearly all actives have a fitted effect of over 70% in size
Target sequence (Q9UGL1 whole entry, looked up): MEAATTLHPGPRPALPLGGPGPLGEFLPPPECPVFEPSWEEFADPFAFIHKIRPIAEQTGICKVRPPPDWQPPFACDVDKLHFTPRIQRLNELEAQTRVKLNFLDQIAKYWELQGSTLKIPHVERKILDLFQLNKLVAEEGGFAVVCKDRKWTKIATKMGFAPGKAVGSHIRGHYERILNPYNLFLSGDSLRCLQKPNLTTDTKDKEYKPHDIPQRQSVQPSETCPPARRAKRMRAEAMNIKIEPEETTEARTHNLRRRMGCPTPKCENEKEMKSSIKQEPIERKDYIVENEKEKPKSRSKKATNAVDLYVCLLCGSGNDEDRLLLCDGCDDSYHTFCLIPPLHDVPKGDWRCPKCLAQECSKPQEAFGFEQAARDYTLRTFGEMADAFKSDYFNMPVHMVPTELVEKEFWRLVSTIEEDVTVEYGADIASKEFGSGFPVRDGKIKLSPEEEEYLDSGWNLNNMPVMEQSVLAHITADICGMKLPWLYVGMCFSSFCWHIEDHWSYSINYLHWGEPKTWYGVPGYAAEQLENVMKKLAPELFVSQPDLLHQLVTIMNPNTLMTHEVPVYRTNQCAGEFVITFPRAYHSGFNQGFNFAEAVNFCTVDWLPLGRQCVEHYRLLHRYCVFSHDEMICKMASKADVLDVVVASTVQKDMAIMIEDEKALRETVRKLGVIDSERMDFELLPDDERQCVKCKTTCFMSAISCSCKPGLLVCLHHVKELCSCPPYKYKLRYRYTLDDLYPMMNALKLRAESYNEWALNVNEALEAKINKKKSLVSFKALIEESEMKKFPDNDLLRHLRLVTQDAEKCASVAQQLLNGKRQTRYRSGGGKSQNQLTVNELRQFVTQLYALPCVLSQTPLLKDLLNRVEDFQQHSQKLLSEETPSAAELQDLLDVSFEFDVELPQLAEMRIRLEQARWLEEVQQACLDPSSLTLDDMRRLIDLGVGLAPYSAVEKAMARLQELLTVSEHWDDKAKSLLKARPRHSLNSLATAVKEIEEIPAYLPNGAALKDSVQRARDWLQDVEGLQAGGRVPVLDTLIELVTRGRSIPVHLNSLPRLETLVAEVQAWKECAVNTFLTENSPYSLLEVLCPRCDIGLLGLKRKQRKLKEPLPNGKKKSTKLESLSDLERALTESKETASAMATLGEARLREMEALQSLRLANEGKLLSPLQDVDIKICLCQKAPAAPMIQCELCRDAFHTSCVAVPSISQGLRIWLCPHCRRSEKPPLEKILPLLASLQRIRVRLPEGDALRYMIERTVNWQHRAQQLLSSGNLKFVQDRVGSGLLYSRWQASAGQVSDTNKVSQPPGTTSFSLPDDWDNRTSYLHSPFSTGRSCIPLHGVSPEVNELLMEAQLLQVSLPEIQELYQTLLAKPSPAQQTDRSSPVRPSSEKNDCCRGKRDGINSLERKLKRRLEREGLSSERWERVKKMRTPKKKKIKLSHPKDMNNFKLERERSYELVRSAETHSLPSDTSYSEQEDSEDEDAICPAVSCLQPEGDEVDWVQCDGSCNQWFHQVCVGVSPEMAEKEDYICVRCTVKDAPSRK
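Inhibition is measured as reduced NADH fluorescence generation from FDH coupling to formaldehyde release. Truncated KDM5BΔAP at 200 nM final acts on H3K4me3 peptide (12.5 µM in substrate mix) in pH 7.5 HEPES buffer with Tween-20, 30 min, room temperature.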
SNCA expr inh: reduces expression of the alpha-synuclein gene; HEK-293 SNCA-luciferase knock-in, luminescence, 24 h; Potency, µM (highest dose often 57.2 µM), without a hit: at the top dose activity change, negative = inhibition, usual class: inhibitors; 0.17% of 140,000 active; AID 1671194;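 further: potency means the concentration at half of the fitted maximal effect; plate controls were DMSO cells for no effect and cell-free wells for full effect; nearly all actives have a fitted effect of over 45% in size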
SNCA viab count: cell viability loss counter-screen. HEK-293-SNCA-luc viability, GF-AFC fluorescence, 24 h. Potency, µM (series often up to 57.1 µM), without a hit: at the highest dose activity change, negative = cytotoxicity, actives largely listed as cytotoxic. 0.12% of 150,000 active. AID 1671193;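 further: potency means the concentration at half of the fitted maximal effect; 0% = DMSO-treated cells and -100% = medium-only wells without cells; nearly all actives have a fitted effect of over 30% in size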
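Cytotoxicity counterscreen: after 24 h compound treatment of genome-edited SNCA-luciferase HEK-293 cells, live-cell protease substrate GF-AFC read by fluorescence after 30 min; activity scaled between DMSO (0%) and medium-only (-100%), curves Hill-fitted.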
IP6K1 inh: inhibitors of human IP6K1 | Q92551 | 0.81% of 140,000 active | IP6K1 kinase, ADP-Glo luminescence, 2 h; stronger effect = lower value | activity change, % (series mostly up to about 58 µM); in the data active means activity change below about -25%; further: on the % scale 0 is the no-effect control and ±100 the full control effect
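ADP-Glo luminescence measures ADP made by human IP6K1 during a 2 h RT reaction with ATP/IP6 (mix at 1.3 mM/130 uM); top library doses 57.5 and 19.1 uM final.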
Starred values were filed as active, the others as inactive; i = inactive; ? = inconclusive; . = no result given; ! = a repeat was not active; [ ] = another dose, or the depositor's remark. Unless noted, the call rests on the fitted dose curve; in most records, active means well fitted curve in the direction sought with a large enough effect; inconclusive means small, poorly fitted or top-dose-only effect, or another doubt; inactive means no such curve, though single readings can be large; an effect the other way counts as inactive or inconclusive.

SMILES	KDM5B inh	SNCA expr inh	SNCA viab count	IP6K1 inh
COc1cc(F)ccc1-c1cc(-c2c(C)noc2C)cc2c1C(=O)N(C)C2	31.6µM*	40.4%[87.6 µM]	-6.4%[87.6 µM]	4.6
CNC(=O)c1cc2cc(-c3c(C)noc3C)nc(-c3ccccc3C)c2o1	35.5µM*	53.8%[87.6 µM]	-12.7%[87.6 µM]	5.2
c1cn(-c2ccc(Oc3nn[nH]n3)cc2)c(-c2cc3n(n2)CCNC3)n1	17.8µM*	-24.9%	15.6%	1.6
COc1ccc(-c2cc(N3CCCC(NC(=O)c4cccc5[nH]ccc45)C3)n[nH]2)cc1 (stereo not drawn)	25.1µM*	6.1%	?	2.1
CN(C)CC(=O)N1CCC2(C1)CN(C)c1ccc(C(=O)NCc3ccccc3)cc12 (stereo not drawn)	35.5µM*	-1.6%[87.6 µM]	-2.5%[87.6 µM]	7.0
CC(C)C[C@@H]1N[C@H](C(=O)O)Cc2cn(CC3CC3)c3cccc1c23	31.6µM*	-10.7%[87.6 µM]	-10.9%[87.6 µM]	-21.5
O=C(NCc1ccncc1)c1ccc(-c2ccc(N3CCCCC3)nc2)cc1	?	23.8%	?	-11.0
CC(C)C(=O)Nc1ccc(C2(C(=O)N3CCCCC3)CCCCC2)cc1	i	1.8%	-9.6%	-3.5
CC(C)c1noc(-c2cn(C3CCCN(C(=O)c4cccc5[nH]ccc45)C3)nn2)n1 (stereo not drawn)	17.8µM*	49.5%	-14.8%	0.0
COc1ccc(CN2C[C@@H](F)[C@@H](OCc3nc4ccccc4n3C)C2)cn1	i	-12.3%[87.6 µM]	-10.9%[87.6 µM]	3.0
O=C(C[C@@H]1CCNC[C@@H]1Cc1cc(-c2ccccc2)on1)NCc1ccc(F)cc1	i	?	1.1%[87.6 µM]	13.2
CCOCC(=O)N1CCC(Oc2ncccc2C(=O)N2CCCCC2)C1 (stereo not drawn)	i	1.7%	1.7%	14.9
CN(C)C[C@@H]1CN(c2ncccn2)C[C@H]1NC(=O)Cc1ccsc1	22.4µM*	-15.4%	-1.9%	0.0
OC1CCC(NCc2ccc(-c3cnc4c(OCc5ccccc5)nccn34)cc2)CC1 (stereo not drawn)	28.2µM*	13.1%[87.6 µM]	-10.2%[87.6 µM]	-15.1
CCN(CC)C(CNS(=O)(=O)c1ccc(C#N)cc1)c1ccsc1 (stereo not drawn)	i	.	.	.
CCOc1ccc(-c2cc3c(=O)n(CCNC(=O)c4ccc(C#N)cc4)ccn3n2)cc1	20µM*	29.9%	-0.8%	-8.2
Cc1cc(Cl)c(CO)c(Cl)n1	i	.	.	.
O=C(NC1CC1)c1ccc2ccnn2c1	31.6µM*	59.1%[87.6 µM]	11.9%[87.6 µM]	0.8
COc1ccc(Nc2cc3c(cn2)NCCN(Cc2ccccc2)C3)cc1	?	?	?	-18.7
COc1cccc(-c2ccc(C(=O)NCCNC(=O)C3CC3)cc2)c1	.	.	.	-11.3
CN(C)CCCn1c(=O)c2[nH]cnc2n(C)c1=O	i	.	.	.
COc1ccc(C(=O)N2CC[C@@H]3CN(c4cnccn4)[C@@H]3C2)c(OC)n1	31.6µM*	?	-8.8%[12.5 µM]	26.5
COC[C@@H]1CN(c2ncccn2)C[C@H]1C(=O)N1CCOCC1	25.1µM*	6.4%	-10.9%	13.7
O=C(Nc1ccc(C2(C(=O)N3CCN(c4ccccn4)CC3)CCC2)cc1)C1CC1	17.8µM*	-18.3%	-7.4%	-3.3
COc1ccc(-c2nc(C(=O)NC3CC3)n3ccccc23)cc1	31.6µM*	-4.8%[87.6 µM]	2.4%[87.6 µM]	17.3
SMILES	KDM5B inh	SNCA expr inh	SNCA viab count	IP6K1 inh
COc1cccc(C(=O)NCCNC(=O)c2ccc(-c3cccc(OC)c3)cc2)c1	.	.	.	12.7
COc1ccc(CNC(=O)c2nc(S(=O)(=O)Cc3ccccc3)ncc2Cl)cc1	?	?	25.1µM*	-7.5
COc1ccc(C(=O)N2CCCC3(C2)Nc2cccnc2NC3=NC2CCCC2)cc1F (stereo not drawn)	?	4.5%	-27.6%	0.6
CN(C)C(=O)c1ccn2nccc2c1	31.6µM*	1.9%[87.6 µM]	-2.7%[87.6 µM]	4.9
COCC(=O)N[C@@H]1CN(Cc2ccccc2)C[C@H]1CN(C)C	i	5.0%	11.1%	-10.3
Cc1sc(N2CCCC2)nc1-c1ccc(NS(C)(=O)=O)cc1	i	.	.	.
CC(=O)c1c[nH]c2ccc(Br)cc12	i	.	.	.
Cc1ccccc1-c1cc2c(nc1-c1ccccc1)nc(C(=O)NCCN(C)C)n2C	i	0.3%[87.6 µM]	-29.6%[87.6 µM]	12.4
COc1ccc(-n2nc(C3CCN(Cc4ccc(C)cc4)CC3)[nH]c2=O)cc1	i	-6.6%	-11.6%	4.6
O=C(Cc1c[nH]c2ncc(-c3cccnc3)cc12)NC1CCOCC1	i	9.4%[87.6 µM]	4.9%[87.6 µM]	-20.6
O=C(c1ccc2cc[nH]c2c1)N1CCC(N2C(=O)C3(CCCCC3)C2c2ccncc2)CC1 (stereo not drawn)	?	22.8%	8.7%[12.5 µM]	-2.8
N#CC1CCN(C(=O)c2nc(-c3cccc(C(F)(F)F)c3)c3ccccn23)CC1	14.1µM*	-14.8%	-20.1%	1.5
CN(C)c1ncc2c(n1)C(C)(C(=O)Nc1ccccc1)CCC2 (stereo not drawn)	35.5µM*	-21.0%[87.6 µM]	-4.4%[87.6 µM]	-2.7
O=C(C1CC(=O)N(c2n[nH]c3cccc(F)c23)C1)N1CCN(c2cccc(Cl)c2)CC1 (stereo not drawn)	?	0.3%	2.7%	-11.8
Cn1ncc2c(C(=O)NCCCNC(=O)OC(C)(C)C)cc(-c3ccccc3C(F)(F)F)nc21	.	.	.	-0.7
O=C(NCc1nnc2ccc(-c3ccc(F)cc3)nn12)c1cc(Cl)ccc1F	25.1µM*	-17.1%	-8.3%	-1.0
Cc1ccc(-c2cc3c(=O)n(CCNC(=O)c4cccc(Cl)c4)ccn3n2)c(C)c1	28.2µM*	51.9%	-12.8%	0.0
c1ccc(CNc2cc3c(cn2)CN(Cc2cccnc2)CCN3)cc1	?	81.0%[87.6 µM]	-29.0%[87.6 µM]	-21.8
COc1ccc(OC2CCN(C(C)=O)CC2)c(C(=O)NC(C)Cc2cccnc2)c1 (stereo not drawn)	?	3.5%	3.3%	9.6
COc1cc(-c2onc(C)c2C(=O)NCc2cccc(F)c2F)cc(OC)c1OC	31.6µM*	9.2%	-15.4%	-7.3
Cc1ccc2c(C(=O)N3CCN(c4ccccc4)CC3)cc(NC(=O)C(C)C)cc2n1	?	?	-4.4%	27.3
Fc1ccc2nc([C@H]3CCN(Cc4ncc[nH]4)C3)[nH]c2c1	28.2µM*	-3.0%[87.6 µM]	6.6%[87.6 µM]	31.1
N#Cc1cccc(NC(=O)N2CCc3c(nc(-c4ccc(F)cc4)[nH]c3=O)C2)c1	20µM*	2.2%	-0.1%	26.1
C=CCn1c(SCC(=O)c2ccccc2)nc2c1c(=O)[nH]c(=O)n2C	i	.	.	.
CC(=O)N1CCN(C(=O)CCC2CCN(c3cc(NC4CC4)ncn3)CC2)CC1	i	-27.0%	-3.9%	17.3
Cc1ccc(C)c(NC(=O)c2cc3n(n2)CC(c2ccc(Cl)cc2)OC3)c1 (stereo not drawn)	28.2µM*	-5.4%	-0.8%	26.5
COc1ccc(-c2nc(CS(=O)CC(=O)NCc3ccccc3)c(C)o2)cc1 (stereo not drawn)	i	.	.	.
Fc1ccc(CN2CC[C@H](c3nc4ccc(C(F)(F)F)cc4[nH]3)C2)cc1F	i	7.94µM*	31.6µM*	10.2
COc1ccc(-c2nnc(SCc3cc(-c4cccs4)on3)o2)cc1	i	.	.	.
CCN1CCN(CCNC(=O)c2nnn3cc(-c4ccccc4)[nH]c(=O)c23)CC1	28.2µM*	0.1%	-2.3%	-13.7
